± gives the standard deviation of the averaged measurements. In all, about 25,000 sequences were measured (“ln(normalized median fluorescence intensity)”: median about 7.9, highest 2% from about 11 on). This is one part of a sample in which the highest values are shown more often than they occur.

In the test the test system is PfAP2-I AP2 domain 3 (GST-tagged). The experiment in a line: gcPBM binding intensity (ln(normalized median fluorescence intensity)); higher = stronger DNA binding. The method, boiled down: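 The binding buffer was 1× PBS containing 1% milk, 0.2 mg/ml BSA, 0.5% salmon testes DNA and 0.03% Triton X-100. In it, GST-tagged P. falciparum DNA-binding domains expressed in E. coli were applied for 1 h to an Agilent 4 × 180k array of primer-extended double-stranded 36-bp intergenic genomic probes plus negative controls. Binding intensity, read with Alexa488 anti-GST antibody and a 488 nm scan, is the highest Masliner-normalised natural-log median intensity across replicate spots of either probe orientation.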
For “TATATGAACTTATATACACACCATTTTTGTAAATCT [CACACA_site4547]”, the “gcPBM binding intensity (ln)” value was 7.62 ± 0.54. Turning to “TAAACATAAATATGCACACATATACATATATTCATA [CACACA_site2667]”, the “gcPBM binding intensity (ln)” value came out at 8.69 ± 0.099. The same measure for “GCTAAAAGTATATGCACACACATATATATGCACATA [CACACA_site1635]”: 10.3 ± 0.16. On to “TATTTTTTTTTATTTTTTTTTATTTTGTTTTTTTAT [TGCATGCA_negctrl_site315]”, for which the “gcPBM binding intensity (ln)” value worked out at 7.32 ± 0.52.

On to “ATAAGTATAAGAATCAGTACACAGTTTCTACATACT [XGTACX_site5834]”, for which the “gcPBM binding intensity (ln)” value came out at 7.56 ± 0.51. Regarding “GATACATAGAAACACACACACATACATATATACATA [CACACA_site3438]”, the “gcPBM binding intensity (ln)” value worked out at 8.01 ± 0.4. As to AAACAAAGGGAACATGTGCACTTACAAAAAAAAAGA, the “gcPBM binding intensity (ln)” value amounted to 9.78 ± 0.28.

As for “TACACATAATATAATGCATGTGTGATGTATGTTTAA [TGCATGCA_site697]”, the “gcPBM binding intensity (ln)” value worked out at 8.09 ± 0.66. In the case of “TGTGTATATCGATAAAGTACATTTGAAAAGTGACTT [XGTACX_site6957]”, the “gcPBM binding intensity (ln)” value was 7.62 ± 0.51. Turning to “ATATAAAATACATGGGTGCAATATATTAAACAAATA [GTGCAC_site9421]”, the “gcPBM binding intensity (ln)” value turned out to be 11.2 ± 0.48. Regarding “TTGTATTTCCTTAGGAGTACACATAAATAAGTAAAT [XGTACX_site6677]”, the “gcPBM binding intensity (ln)” value turned out to be 8.22 ± 0.092. “ATTTATGGAAAAAGAACACACAATCAAACAAAAATA [CACACA_site3707]”: the “gcPBM binding intensity (ln)” value came out at 8.01 ± 0.57. “TATTTTAAAACAAAAATATAATTTCATAAAAATATA [CACACA_negctrl_site394]”: the “gcPBM binding intensity (ln)” value was 7.2 ± 0.47. In the case of “TTTTTTTTTTTTAATGCACACAATATATAATATGTA [CACACA_site3694]”, the “gcPBM binding intensity (ln)” value worked out at 11.2 ± 0.4. In the case of “ATATAATATAACAATACGCACACGTATACAAAAAAA [CACACA_site3151]”, the “gcPBM binding intensity (ln)” value was 8.36 ± 0.41. Consider “ATATAAATATATTGCACACACAATTATTATTATTAT [CACACA_site7147]”, for which the “gcPBM binding intensity (ln)” value turned out to be 10.1 ± 0.45. On to “TTATACCTATATTTAACACACATTTGATAAAGTGCC [CACACA_site6732]”, for which the “gcPBM binding intensity (ln)” value was 7.76 ± 0.61. Regarding “ATATATATATATTTTACACACAATGGAGAAAAAAAT [CACACA_site644]”, the “gcPBM binding intensity (ln)” value was 9.01 ± 0.092.

Take “TGTGAAAATTATGGGGCATGCAATACTTTAAAAATA [TGCATGCA_site653]”: the “gcPBM binding intensity (ln)” value worked out at 7.98 ± 0.72.

Take “GTAGACATTATAATGGTGCAAAAAAATTAACAAAAA [GTGCAC_site9891]”: the “gcPBM binding intensity (ln)” value turned out to be 10.9 ± 0.3. As to “TAATTTTATATTAAAAGTACATAATAAAAACTATAA [XGTACX_site8779]”, the “gcPBM binding intensity (ln)” value is 7.79 ± 0.22. The same measure for “ATGTTCTTTAAAACCACACACCCCCCAACCCCCCTC [CACACA_site2373]”: 10.6 ± 0.36; for “TAATGGATTATACGTGCACACATATATACAAATAAA [CACACA_site8116]”: 10.97 ± 0.035. Regarding “AATTTGTAAAATAAGGTGCGTATAAAAAATTATATT [GTGCAC_site9676]”, the “gcPBM binding intensity (ln)” value was 9.71 ± 0.2. The same measure for “CCCTTTTATTAAAATTCACACACATAAATTTTTATA [CACACA_site8611]”: 8.06 ± 0.41. For the sequence “AATATCATTATATAAGTGCATTTTTTAAAAGATAAA [GTGCAC_site9479]”, the “gcPBM binding intensity (ln)” value was 9.04 ± 0.22. The same measure for “TATATAAATTTAATAACACACATATAAAAATGAATT [CACACA_site2366]”: 7.61 ± 0.55. Consider “TTATTTTCTTTCTATGCACACGCACGTATTTGCCCA [CACACA_site9104]”, for which the “gcPBM binding intensity (ln)” value was 9.39 ± 0.16. Consider “TGTTATATGTTCAAATGTACAAATCATATACATGTT [XGTACX_site3192]”, for which the “gcPBM binding intensity (ln)” value stood at 7.5 ± 0.65. As to “TATATATTAATCAAAGTGCAATAATAAAATAAAAGT [GTGCAC_site9490]”, the “gcPBM binding intensity (ln)” value came to 10.8 ± 0.34. As to “ATATAATATCTGTATACACACATATTATATAATATT [CACACA_site5940]”, the “gcPBM binding intensity (ln)” value came to 7.86 ± 0.51.

Regarding “TATGAATGGTTAAGTACACACATATTAATATAGGTA [CACACA_site7606]”, the “gcPBM binding intensity (ln)” value is 7.79 ± 0.49. “ACTATAAATATATAAATATATATATATATATATATA [GTGCAC_negctrl_site65]”: the “gcPBM binding intensity (ln)” value is 9.34 ± 0.8. For “TCATATATATTATACACACACATATATAAATATATA [CACACA_site967]”, the “gcPBM binding intensity (ln)” value came out at 7.87 ± 0.54. Regarding ATGAAACACTCCATAGTGCAAAATATATATTATATT, the “gcPBM binding intensity (ln)” value worked out at 10.27 ± 0.057.

As to “GAATAAAAAAAAAAAAAAATTTATTTTATAATAAAA [CACACA_negctrl_site1514]”, the “gcPBM binding intensity (ln)” value amounted to 7.24 ± 0.49. Take “ATATAAATATAGTGTGCACACACATAATATATATAT [CACACA_site8713]”: the “gcPBM binding intensity (ln)” value stood at 9.49 ± 0.11. As for “ATATACATTCTATATACATGCATACTTCATTTTGTG [TGCATGCA_site966]”, the “gcPBM binding intensity (ln)” value worked out at 8.03 ± 0.85.

In the case of “ATAAAAAAAAATATTTGTACACATATTTATATATTA [XGTACX_site8147]”, the “gcPBM binding intensity (ln)” value came out at 7.63 ± 0.36. “TTGTTTTCTTTTTCTTTTCTTTTTCTTTTTTCTTTT [GTGCAC_negctrl_site629]”: the “gcPBM binding intensity (ln)” value is 7.55 ± 0.73. Turning to “TATGTGCACCCATATACACACACAAATACAATGATA [CACACA_site8295]”, the “gcPBM binding intensity (ln)” value came out at 11.3 ± 0.85. Turning to “CAACAACAAATGAGAAGTACATAAATATTAACAATA [XGTACX_site4625]”, the “gcPBM binding intensity (ln)” value worked out at 7.68 ± 0.4. The same measure for “ATACACACTCAAAAAAGTACTTAACTACATGAATTG [XGTACX_site6366]”: 7.79 ± 0.55; for “ATACAATTTATTTTAACACACGAATGAATTGATTAT [CACACA_site4160]”: 7.76 ± 0.63. Regarding “GAACAACAACAAAAAAAAAAAAAAAAAAAAAAAAAA [CACACA_negctrl_site199]”, the “gcPBM binding intensity (ln)” value was determined as 8.12 ± 0.83.

For the sequence “TATATACTCATGCGCACACACAAGTGGGAAATTTGG [CACACA_site5056]”, the “gcPBM binding intensity (ln)” value was 8.35 ± 0.6.

As for GTTTATATGTTCATAGTGCATATATGTTGATTTATT, the “gcPBM binding intensity (ln)” value is 10.2 ± 0.33. For AATAAATACTAAATGGTGCAAAATTTTTTAACACTG, the “gcPBM binding intensity (ln)” value is 10.8 ± 0.42.

As for CATATTATTATTTTGGTGCATACTTATATATATTTT, the “gcPBM binding intensity (ln)” value is 9.53 ± 0.085. With ATTTTTAATGGATAAGTGCATAATATTATGATGCAA the figure was 10.9 ± 0.64. The same measure for TCAAAAATTTATATAGTGCAATATATATATAATGTA: 10.6 ± 0.72; for “TTACGCGCTTATTACACACACATACAAATAAGGATT [CACACA_site3486]”: 8.06 ± 0.47. The same measure for “AATGCACTATTTAAAAGTACACATAAGAAAAGCATA [XGTACX_site1739]”: 9.24 ± 0.28; for “TATGTGCACCCATGTACATGCGGACATATGTTATAT [TGCATGCA_site383]”: 11 ± 0.9; for “TCTTTTTTTTTTATTTGTACTTATTTTTTTCAAAAA [XGTACX_site3403]”: 8.24 ± 0.51. With “TTAAAATGAAGAAGTGCACACATATATATATTTATA [CACACA_site8063]”, the “gcPBM binding intensity (ln)” value was 9.67 ± 0.18.

Consider “TATAATATTTGGTGCACACAAATTAACAACTGTTTA [CACACA_site3742]”, for which the “gcPBM binding intensity (ln)” value was 11.1 ± 0.39. As for “ACATTTTTTTTTTTTTTTCTTTTTCTTTTTCTTTTT [CACACA_negctrl_site1295]”, the “gcPBM binding intensity (ln)” value is 7.72 ± 0.52. Take “TTATAATTTTAATGTGCACACAATTAAAATATTATA [CACACA_site5172]”: the “gcPBM binding intensity (ln)” value was 10.79 ± 0.085.

Values taken from the supplement of paper PMC11417369.
